Experiment [1] concerns the target Cytochrome P450 1A2 (Homo sapiens) (UniProt P05177). Kind of experiment: p450-cyp1a2 (AID 410; calls by dose curve; also: potency is read from the fitted curve at half-maximal effect). The procedure, abridged: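 Luminescent readout of luciferin formed from Luciferin-ME by human CYP1A2; data normalized against complete inhibition by 57 uM furafylline. Enzyme 20nM, substrate 100uM at Km, 100mM KPO4 buffer, 60 min reaction at room temperature.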
Experiment [2] deals with Cytochrome P450 3A4 (Homo sapiens) (UniProt P08684). Kind of experiment: qHTS Assay for Activators of Cytochrome P450 3A4 (AID 885). Also: nearly all actives have a fitted effect of over 65% in size. The procedure, abridged:
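Quantitative HTS format: compounds preincubated with 20nM human CYP3A4 and Luciferin-PPXE substrate at KM, reaction started by NADPH regeneration, stopped after 60 min, luciferase luminescence read 20 min later.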

The target of experiment [3] is 3',5'-cyclic-AMP phosphodiesterase 4B (Homo sapiens) (UniProt Q07343). Kind of experiment: qHTS Assay for Inhibitors of PDE-IV (AID 607; active = well fitted activation curve with a large enough effect in the main read-out, with a control signal flat, not every such curve was filed as active; also: % of control where 0% means no effect). The procedure, abridged: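 Live HEK293 cells with a modified cyclic nucleotide-gated (CNG) channel report intracellular cAMP via membrane-potential dye fluorescence (ex 535/em 590 nm). Endogenous PDE-IV was targeted. Compounds were tested at up to 22.9 uM final; RO 20-1724 100 uM served as control.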
Chain of 3',5'-cyclic-AMP phosphodiesterase 4B (Homo sapiens) (Q07343 whole entry, looked up): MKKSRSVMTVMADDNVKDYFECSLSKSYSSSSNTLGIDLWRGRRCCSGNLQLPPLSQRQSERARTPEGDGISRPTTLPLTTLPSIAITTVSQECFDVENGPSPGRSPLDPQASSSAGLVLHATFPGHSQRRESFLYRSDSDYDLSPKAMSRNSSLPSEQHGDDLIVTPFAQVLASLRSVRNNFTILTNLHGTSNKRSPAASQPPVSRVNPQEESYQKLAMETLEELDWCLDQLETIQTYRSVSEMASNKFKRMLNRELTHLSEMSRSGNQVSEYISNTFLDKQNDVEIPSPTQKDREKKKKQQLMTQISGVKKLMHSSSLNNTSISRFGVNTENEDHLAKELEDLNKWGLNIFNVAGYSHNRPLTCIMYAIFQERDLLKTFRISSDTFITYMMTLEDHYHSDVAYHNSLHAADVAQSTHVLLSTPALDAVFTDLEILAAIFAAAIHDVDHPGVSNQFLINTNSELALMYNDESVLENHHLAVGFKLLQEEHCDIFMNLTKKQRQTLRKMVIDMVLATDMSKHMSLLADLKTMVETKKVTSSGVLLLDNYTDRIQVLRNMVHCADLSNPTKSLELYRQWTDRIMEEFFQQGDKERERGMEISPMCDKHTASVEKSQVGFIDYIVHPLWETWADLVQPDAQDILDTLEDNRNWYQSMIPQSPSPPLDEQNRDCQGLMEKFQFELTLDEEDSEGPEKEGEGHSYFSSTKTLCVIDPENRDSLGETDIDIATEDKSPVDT

Experiment [4] concerns the target Cytochrome P450 2C9 (Homo sapiens) (UniProt P11712). Kind of experiment: qHTS Assay for Inhibitors and Substrates of Cytochrome P450 2C9 (AID 883). Also: potency is read from the fitted curve at half-maximal effect; nearly all actives have a fitted effect of over 60% in size. An outline of the steps:
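A luminogenic readout tracked human CYP2C9 (10nM) converting deoxyluciferin (100uM, at KM) in 25mM KPO4 during 60 min at 37C with regenerated NADPH. Values normalized to 57uM sulphaphenazole as complete inhibition.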

A short description of experiment [5]: Cell Viability - BJ (AID 421; calls by dose curve;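 also: potency is read from the fitted curve at half-maximal effect; cells exposed to compound for 40 hours at 37 °C before readout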). As to conditions: BJ fibroblast viability, qHTS. The procedure, abridged:
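Quantitative HTS: ATP depletion in BJ cells after 40 hr compound exposure in complete culture medium, detected with CellTiter-Glo; AC50 from standard Hill fits.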

Experiment [6] can be described thus: Cell Viability - Jurkat (AID 426;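 active = dose-dependent loss of cell ATP signal giving a full or clear fitted curve, ranked by lower potency value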; also: potency is read from the fitted curve at half-maximal effect). As to conditions: qHTS. An outline of the steps: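 qHTS, 1536-well; Jurkat E6-1, 5000 cells/well, complete medium; cpd 40 hr, 37 °C; CellTiter-Glo 20 min RT; luminescence. AC50 by Hill fit.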
Experiment [7] can be described thus: Cell Viability - Hek293 (AID 427;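 active = compounds whose dose-response curve shows a full or clear partial loss of cell viability, called from curve shape rather than a numeric limit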;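 also: potency is read from the fitted curve at half-maximal effect; cells exposed to compound for 40 hours at 37 °C before reading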). As to conditions: qHTS. The procedure, abridged: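 AC50 values derive from Hill-modelled concentration-response of ATP-based luminescence, normalized between DMSO-only and 100 uM tamoxifen controls. Cells were exposed in complete culture medium for 40 hr at 37 °C before detection.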
Experiment [8] can be described thus: Cell Viability - SK-N-SH (AID 435; calls by dose curve;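 also: potency is read from the fitted curve at half-maximal effect; compound exposure lasted 40 h at 37 °C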). The conditions noted are these: SK-N-SH neuroblastoma cell viability qHTS. An outline of the steps: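 SK-N-SH neuroblastoma cells (1500/well) treated 40 h at 37 °C in complete medium; viability read as cellular ATP by CellTiter-Glo luminescence. Normalized to DMSO and 100 uM tamoxifen; AC50 from Hill fits of qHTS concentration-response.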

Experiment [9] has as its target Mitogen-activated protein kinase 10 (Mus musculus) (UniProt Q61831). Kind of experiment: JNK3 AlphaScreen Assay (AID 530; active = well fitted curve in either direction with a large enough effect, not every such curve was filed as active;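 also: kinase came from lysate of stimulated human HepG2 cells; signal reports phosphorylation of biotinylated GST-cJun 1-79 at Ser73 with 10 µM ATP; % is scaled to controls: 0 for no effect and ±100 for the full control effect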). An outline of the steps: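 Inhibitors reduce antibody binding to phosphorylated biotin-cJun, lowering AlphaScreen luminescence. Lysates from HepG2 cells pre-activated by IL-1beta plus TNF-alpha supplied JNK3; compounds were titrated.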
Experiment [10] can be described thus: Cell Viability - N2a (AID 540). Also: nearly all actives have a fitted effect of over 45% in size. Also: potency is read from the fitted curve at half-maximal effect.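 As to activity change, negative = cytotoxicity: plate controls were DMSO alone for no effect and tamoxifen control for full effect.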 As to conditions: N2a mouse neuroblastoma cell viability; activity change, negative = cytotoxicity: at 92.2 µM (top of the series). An outline of the steps:
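Luminescent ATP signal (CellTiter-Glo, 20 min at room temperature) served as the viability read-out after N2a cells were treated with compounds for 40 hours at 37 °C. Concentration-response data were fitted to the Hill equation for AC50.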

The nature of experiment [11]: Cell Viability - H-4-II-E (AID 543). Also: nearly all actives have a fitted effect of over 35% in size. Also: potency is read from the fitted curve at half-maximal effect. The procedure, abridged:
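Luminescent ATP signal (CellTiter-Glo) served as the viability read-out, with cytotoxicity seen as a concentration-dependent ATP drop. Cells were treated for 40 hours in complete medium. AC50 values derive from Hill-equation modelling.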

Experiment [12] in a line: Cell Viability - SH-SY5Y (AID 544). Also: nearly all actives have a fitted effect of over 55% in size. Also: potency is read from the fitted curve at half-maximal effect. The conditions noted are these: SH-SY5Y neuroblastoma cell viability; viability change, negative = cytotoxic: at 92.2 µM (top of the series). An outline of the steps:
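Luminescent ATP read-out (CellTiter-Glo) measures loss of viable SH-SY5Y neuroblastoma cells after 40 hr compound exposure at 37 °C. AC50 values derive from standard Hill modelling of qHTS concentration-response data.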

Experiment [13] can be described thus: Cell Viability - Renal Proximal Tubule (AID 545). Also: nearly all actives have a fitted effect of over 40% in size. Also: potency is read from the fitted curve at half-maximal effect. As to conditions: renal proximal tubule cells viability, primary cells of rat origin; activity change, negative = cytotoxicity: at 91.7 µM (top of the series). An outline of the steps: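 Rat renal proximal tubule primary cells, 1000/well, exposed to compounds for 40 hr at 37 °C in complete medium; cellular ATP read by CellTiter-Glo luminescence. AC50 from concentration-response fitted with standard Hill equation.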

Experiment [14] can be described thus: Cellular Toxicity (caspase-3) HepG2 (AID 654).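 Also: cells exposed to compound for 16 hours before reading; 0% = DMSO alone and 100% = caspase signal from 100 µM tamoxifen.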 An outline of the steps:
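Cells plated 5 hr at 37 °C, compound added, incubated 16 hr at 37 °C. Caspase-Glo 3/7 reagent followed, 20 min at room temperature, then luminescence read. Activation scored as signal increase; AC50 from Hill fit.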

Experiment [15] in a line: Cellular Toxicity (caspase-3) Hek293 (AID 664).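 Also: cells exposed to compound for 16 h at 37 °C before readout.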 As to conditions: HEK293 caspase-3 activation, DMSO = 0%, 100 µM tamoxifen = 100%; at 92.2 µM (top of the series). An outline of the steps: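 Cells plated, 5 hr at 37 °C; compounds added; 16 hr at 37 °C; Caspase-Glo 3/7 reagent, 20 min RT; luminescence read. Activation expressed relative to DMSO and 100 uM tamoxifen, AC50 by Hill model.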

Experiment [16] is described as follows: Cellular Toxicity (caspase-3) N2a (AID 665).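 Also: compound exposure lasted 16 h at 37 °C before readout.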 Also: potency is read from the fitted curve at half-maximal effect. As to conditions: Potency: caspase-3 activation. An outline of the steps:
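N2a cells, 1500/well, 5 h settle at 37 °C; cpd 16 h, 37 °C; Caspase-Glo 3/7, 1 h RT; luminescence. Norm: DMSO = 0, 10 uM staurosporine = 100%. AC50, Hill fit.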

The target of experiment [17] is Cytochrome P450 3A4 (Homo sapiens) (UniProt P08684). Kind of experiment: qHTS Assay for Inhibitors and Substrates of Cytochrome P450 3A4 (AID 884). Also: nearly all actives have a fitted effect of over 50% in size. Also: potency is read from the fitted curve at half-maximal effect. An outline of the steps:
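20 nM human CYP3A4 with 25 uM Luciferin-PPXE (at KM) in 200 mM KPO4, preincubated 10 min with compound; NADPH regeneration started a 60 min RT reaction. Luciferin detected by luminescence, normalized to 57 uM ketoconazole as full inhibition.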

In experiment [18] the target is Peroxisome proliferator-activated receptor alpha (Homo sapiens) (UniProt Q07869). Nature of the experiment: qHTS assay for small molecule agonists of the peroxisome proliferator-activated receptor alpha (PPARalpha) signaling pathway (AID 651778). Also: % of control where 0% means no effect. The conditions noted are these: PathHunter PPARalpha complementation, chemiluminescence, 6 h; max response: active compounds read high. The procedure, abridged: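 Cells plated at 2,000/well and held overnight at 37 C, 5% CO2, then compound added by pin tool for 6 hr; after PathHunter detection reagent and 60 min at room temperature, chemiluminescence from enzyme complementation was read.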
Chain of Peroxisome proliferator-activated receptor alpha (Homo sapiens) (Q07869 whole entry, looked up): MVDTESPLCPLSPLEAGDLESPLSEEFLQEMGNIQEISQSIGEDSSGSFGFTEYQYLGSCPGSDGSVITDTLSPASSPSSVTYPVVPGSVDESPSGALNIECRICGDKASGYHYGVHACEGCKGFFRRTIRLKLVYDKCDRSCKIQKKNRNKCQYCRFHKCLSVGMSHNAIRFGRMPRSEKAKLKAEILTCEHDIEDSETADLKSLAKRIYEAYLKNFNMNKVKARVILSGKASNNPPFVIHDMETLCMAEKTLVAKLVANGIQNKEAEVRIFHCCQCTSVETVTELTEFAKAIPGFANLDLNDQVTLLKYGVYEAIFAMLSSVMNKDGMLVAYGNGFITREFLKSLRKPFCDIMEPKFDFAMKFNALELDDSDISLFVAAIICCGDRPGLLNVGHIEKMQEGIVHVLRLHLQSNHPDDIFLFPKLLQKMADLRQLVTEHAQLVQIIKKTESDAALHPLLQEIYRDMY

For experiment [19], the target named is Cytochrome P450 2C19 (Homo sapiens) (UniProt P33261). Kind of experiment: qHTS Assay for Inhibitors and Substrates of Cytochrome P450 2C19 (AID 899). Also: potency is read from the fitted curve at half-maximal effect; nearly all actives have a fitted effect of over 60% in size. An outline of the steps:
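NADPH-dependent conversion of Luciferin-H EGE (10uM, at KM) by 5nM enzyme in 50mM KPO4, 60 min at 37C following 10 min compound preincubation. Stopped with luciferin detection buffer; luminescence read after 20 min.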

SMILES strings stand for the structures. Where “and” joins values, the source holds several entries; their conditions need not be identical. Equal values may be shown once. A number with no mark means an inactive call. Records with an inconclusive call do not appear. Calls of active or inactive are those of the source. Unless noted, calls follow the shape of the dose curve; as a rule, active = well fitted curve in the direction sought with a large enough effect; inconclusive = small, poorly fitted or top-dose-only effect, or another doubt; inactive = no such curve, though single readings can be large; an effect the other way counts as inactive or inconclusive.

Chain of Cytochrome P450 2C19 (Homo sapiens) (P33261 whole entry, looked up): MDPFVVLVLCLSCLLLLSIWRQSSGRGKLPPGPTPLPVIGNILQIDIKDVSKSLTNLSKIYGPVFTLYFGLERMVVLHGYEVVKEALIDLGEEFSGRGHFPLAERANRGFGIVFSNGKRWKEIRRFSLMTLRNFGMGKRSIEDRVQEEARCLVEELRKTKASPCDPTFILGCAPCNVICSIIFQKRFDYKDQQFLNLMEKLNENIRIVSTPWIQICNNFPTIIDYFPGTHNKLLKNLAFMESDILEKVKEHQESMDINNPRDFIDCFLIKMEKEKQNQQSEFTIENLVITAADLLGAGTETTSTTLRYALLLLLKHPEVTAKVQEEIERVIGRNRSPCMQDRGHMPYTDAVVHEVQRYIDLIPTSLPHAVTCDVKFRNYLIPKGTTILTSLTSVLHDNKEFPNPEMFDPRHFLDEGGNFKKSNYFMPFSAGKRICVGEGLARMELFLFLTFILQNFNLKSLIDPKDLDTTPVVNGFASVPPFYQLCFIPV
Chain of Cytochrome P450 3A4 (Homo sapiens) (P08684 whole entry, looked up): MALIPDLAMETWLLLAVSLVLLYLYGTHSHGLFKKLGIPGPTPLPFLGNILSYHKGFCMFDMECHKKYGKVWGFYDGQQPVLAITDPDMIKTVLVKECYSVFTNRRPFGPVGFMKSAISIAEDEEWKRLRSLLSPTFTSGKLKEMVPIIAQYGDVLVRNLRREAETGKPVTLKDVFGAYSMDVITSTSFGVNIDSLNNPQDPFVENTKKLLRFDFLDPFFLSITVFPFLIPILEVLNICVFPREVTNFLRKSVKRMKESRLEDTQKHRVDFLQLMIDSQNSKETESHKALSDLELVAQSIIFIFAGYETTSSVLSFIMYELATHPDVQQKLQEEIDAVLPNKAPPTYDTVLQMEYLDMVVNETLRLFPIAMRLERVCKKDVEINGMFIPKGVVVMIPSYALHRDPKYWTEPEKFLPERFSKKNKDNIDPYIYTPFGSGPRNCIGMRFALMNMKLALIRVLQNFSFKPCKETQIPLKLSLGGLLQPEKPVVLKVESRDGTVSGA
Chain of Cytochrome P450 2C9 (Homo sapiens) (P11712 whole entry, looked up): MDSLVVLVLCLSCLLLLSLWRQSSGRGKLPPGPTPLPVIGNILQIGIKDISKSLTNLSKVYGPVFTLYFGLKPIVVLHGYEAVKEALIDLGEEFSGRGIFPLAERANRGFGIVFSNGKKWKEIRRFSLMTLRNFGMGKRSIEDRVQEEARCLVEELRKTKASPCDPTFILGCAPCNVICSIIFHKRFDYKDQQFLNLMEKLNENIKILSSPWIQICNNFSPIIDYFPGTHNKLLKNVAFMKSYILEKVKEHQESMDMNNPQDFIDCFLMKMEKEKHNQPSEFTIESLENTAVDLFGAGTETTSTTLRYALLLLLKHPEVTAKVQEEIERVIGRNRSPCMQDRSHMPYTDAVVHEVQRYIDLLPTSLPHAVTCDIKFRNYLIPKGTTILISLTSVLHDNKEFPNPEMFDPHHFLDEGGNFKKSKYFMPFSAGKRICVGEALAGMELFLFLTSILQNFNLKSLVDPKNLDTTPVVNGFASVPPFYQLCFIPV
Chain of Cytochrome P450 1A2 (Homo sapiens) (P05177 whole entry, looked up): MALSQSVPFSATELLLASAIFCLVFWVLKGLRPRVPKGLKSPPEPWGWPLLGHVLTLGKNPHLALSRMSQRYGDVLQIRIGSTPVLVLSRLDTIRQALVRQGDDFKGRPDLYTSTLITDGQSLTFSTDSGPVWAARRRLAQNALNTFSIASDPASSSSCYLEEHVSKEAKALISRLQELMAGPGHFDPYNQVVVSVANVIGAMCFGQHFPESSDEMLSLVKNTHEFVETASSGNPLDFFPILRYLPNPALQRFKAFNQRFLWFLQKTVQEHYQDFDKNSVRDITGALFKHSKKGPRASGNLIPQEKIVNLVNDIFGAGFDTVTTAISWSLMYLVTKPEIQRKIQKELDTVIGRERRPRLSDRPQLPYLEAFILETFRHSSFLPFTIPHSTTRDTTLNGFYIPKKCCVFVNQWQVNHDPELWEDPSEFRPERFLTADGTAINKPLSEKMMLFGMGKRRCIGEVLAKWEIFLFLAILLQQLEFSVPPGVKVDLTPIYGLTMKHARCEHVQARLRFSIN

On to `CCCC/C=C/C(NC(=O)c1ccccc1)c1ccccc1` (configuration not stated), for which the Potency in [1] was 3.98 µM (active). Moreover, in experiment [2], the Potency result is “inactive”.
Regarding `CCC/C=C(\CCC)C(NC(=O)OCC(C)C)c1ccc(C(=O)OC)cc1` (configuration not stated), the figures for the Potency in experiment [1] and in [4] were 15.8 µM (active) and 3.98 µM (active), respectively. The Potency entry in experiment [3] and in [2] was “inactive” throughout.
Take `CCCCCC/C(C=O)=C\c1ccccc1`: the Potency in [5], in experiment [6], in [7] and in experiment [8] was above 92 µM each time. The Potency entry in experiment [9], in experiment [10], in experiment [11], in experiment [12], in [13] and in experiment [14] was “inactive” throughout. In addition, the Potency entry in experiment [16] and in experiment [17] was “inactive” throughout. Further, the caspase-3 activation in experiment [15] is 2.43%. Besides, the max response in experiment [18] was -1.11%.
Turning to `C=CC(=O)OCC(CO)(COC(=O)C=C)COC(=O)C=C`, the Potency in experiment [5] was above 92 µM; in experiment [6] it was 1.6 µM (active); in experiment [7], 8.68 µM (active); in [8] it was 2.02 µM (active); in experiment [10], 15.8 µM (active); in experiment [11], 2.51 µM (active). Besides, the values for the Potency in experiment [12], in experiment [13] and in [16] were 1.58 µM (active), 3.16 µM (active) and 6.31 µM (active), respectively. For the same compound, the Potency result in [9] and in experiment [14] was “inactive” each time. In addition, in [15], the caspase-3 activation was -6.03%. Further, the max response in experiment [18] is 1.55% and 0.0188%.
Turning to `CCc1cccc2nc3c(c([Si](C)(C)C)c12)Cn1c-3cccc1=O`, the Potency in experiment [1] was 2.51 µM (active). In addition, the Potency entry in [9] and in experiment [2] was “inactive” throughout.
In the case of `CCc1cccc2c(-c3ccccc3)c3c(nc12)OCC3`, the results for the Potency in experiment [1] and in experiment [19] were 0.316 µM (active) and 7.94 µM (active), respectively.
For the compound `CCC/C=C(\CCC)C(NS(=O)(=O)c1ccc(C(F)(F)F)cc1)c1ccccc1` (configuration not stated), in experiment [1], the Potency is 7.94 µM (active). The Potency result in [3] and in [2] was “inactive” throughout.
`CCC/C=C(\CCC)C(NS(=O)(=O)c1ccc(Cl)cc1)c1ccc(C(=O)OC)cc1` (configuration not stated): the Potency in experiment [1] was 3.16 µM (active); in experiment [4], 3.16 µM (active); in experiment [17], 3.98 µM (active); in experiment [19], 1.58 µM (active). Moreover, the Potency result in [2] was “inactive”.
On to `COC(=O)[C@H](C)[C@H]1C[C@]1(C)[C@H](NC(=O)OCc1ccccc1)c1ccccc1`, for which the Potency is 15.8 µM (active) in [1], 2 µM (active) in [4], 7.94 µM (active) in experiment [17] and 0.251 µM (active) in [19]. The Potency entry in [3] and in experiment [2] was “inactive” in each case.
